This is one part of the list. Unmarked numbers belong to inactive results.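 Rule for the calls: active = superoxide signal below 65% of the plate average of sample wells; inactive = the rest.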
Assay: retest of yeast aging ROS inhibitors – cherry picked compounds, confirmation (AID 434994);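 note: cells aged with compound for 7 days at 30 degrees C before staining; 100% equals mean DHE fluorescence of all compound wells on the plate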
Settings: S. cerevisiae aging, superoxide DHE fluorescence; at 10 µM; hits give low values

| SMILES | superoxide response (% of plate) [%] |
| --- | --- |
| C[C@]12CCC3C(CC[C@H]4C[C@@H](O)CC[C@]34C)C1C[C@@H](O)[C@H]2O (some centres not stated) | 90.6 |
| CN1CCN(C(=S)SCC(=O)Nc2ccc(Cl)cc2C(=O)c2ccccc2)CC1 | 111 |

Source: PubChem BioAssay AID434994 (NMMLSC, 2010)
